Source: PubChem BioAssay (National Center for Advancing Translational Sciences (NCATS))
Rows were chosen to be rich in hits. Some 14% of all compounds tested hit in one or more screens of this group.
A350 fluor = qHTS Assay for Spectroscopic Profiling in A350 Spectral Region | Compound autofluorescence, 340/450 nm, Alexa 350 dye-equivalents; active compounds read high | AID 590, 2007 | hit rate 11% among 59,000 | max dye-equivalent concentration, M; in the data active = max dye-equivalent concentration above about 10 nM; inconclusive = mostly about 1.1 nM to 9.6 nM
CRE-bla Fsk = Cell signaling CRE-BLA (Fsk stim). CHO CRE-bla reporter (cAMP response element driving beta-lactamase), forskolin EC10, beta-lactamase ratio. Potency, µM (doses to about 38.2 µM), for the others: at the highest dose activity change, negative = inhibition, actives largely listed as activators. hit rate 2.5% among 71,000. AID 662, 2007; active = well fitted activation curve with a large enough effect in the signal ratio, with a control signal flat, not every such curve was filed as active; inconclusive = small, poorly fitted or top-dose-only effect, or effect the other way, or a change in a side signal; the % refers to the signal ratio; also: potency is read from the fitted curve at half-maximal effect; % of control where 0% means no effect
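Modulation of forskolin-driven signalling is measured in CHO cells carrying a CRE-controlled beta-lactamase reporter. Cells are stimulated with EC10 NKH 477 in the presence of titrated compound for 3 h at 37 °C, then loaded with CCF4 for 2 h at room temperature.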
HSD17B inhib = qHTS Assay for Inhibitors of HSD17B4, hydroxysteroid (17-beta) dehydrogenase 4; recombinant HSD17B10, NADH fluorescence kinetic; Potency, µM (top dose mostly 57.1 µM), inactives show at the top dose activity change, negative = inhibition, usual class: inhibitors; hit rate 7.6% among 75,000;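 also: the protocol describes HADH2 (HSD17B10) and not the HSD17B4 of the title; potency is read from the fitted curve at half-maximal effect; % is scaled to controls: 0 for no effect and ±100 for the full control effect; nearly all actives have a fitted effect of over 70% in size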
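20 nM HADH2, pH 9.0 Tris/Tween; cpd preinc 15 min RT; start w/ 1 mM NAD+ + 90 uM b-hydroxybutyryl-CoA; kinetic fluor ex360/em450 q30s x 4 min; delta last-first.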
4MU fluor = qHTS Assay for Spectroscopic Profiling in 4-MU Spectral Region. AID 589, 2007. max dye-equivalent concentration, M. hit rate 11% among 59,000. compound autofluorescence, 340/450 nm, 4-MU equivalents; active compounds read high; in the data active = max dye-equivalent concentration above about 10 nM; inconclusive = mostly about 1.1 nM to 9.6 nM
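Compounds in 100 mM Tris, pH 8.0, incubated 15 min at room temperature, then fluorescence read at 340 nm excitation/450 nm emission. Signal converted to 4-MU dye-equivalent concentration using an on-plate six-point 4-MU standard curve.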
AID923 = qHTS Assay for Allosteric/Competitive Inhibitors of Caspase-1: Spectroscopic Profiling in AFC Spectral Region. compound fluorescence, AFC spectral region (405/520 nm). hit rate 1.1% among 75,000. Potency, µM (top dose mostly 57.5 µM), for inactives: at the highest dose fluorescence increase, usual class: activators; also: potency is read from the fitted curve at half-maximal effect; 0% is about no effect
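Titrations up to 57 uM read every 20 sec for 3 min (405/520 nm) with 50 nM caspase 1 and 5 uM Ac-WEHD-AFC, pH 7.5 HEPES buffer. Fluorescence-vs-time intercept gave baseline, scaled against on-plate AFC standard.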
HADH2 inh = qHTS Assay for Inhibitors of HADH2 (Hydroxyacyl-Coenzyme A Dehydrogenase, Type II). recombinant HADH2, NADH fluorescence, beta-hydroxybutyryl-CoA. Potency, µM (series often up to 57.1 µM), inactives show at the highest dose activity change, negative = inhibition, most hits filed as inhibitors. hit rate 3.4% among 73,000; also: potency is read from the fitted curve at half-maximal effect; % is scaled to controls: 0 for no effect and ±100 for the full control effect; nearly all actives have a fitted effect of over 60% in size
Target sequence (Q99714 whole entry, looked up, one chain of several): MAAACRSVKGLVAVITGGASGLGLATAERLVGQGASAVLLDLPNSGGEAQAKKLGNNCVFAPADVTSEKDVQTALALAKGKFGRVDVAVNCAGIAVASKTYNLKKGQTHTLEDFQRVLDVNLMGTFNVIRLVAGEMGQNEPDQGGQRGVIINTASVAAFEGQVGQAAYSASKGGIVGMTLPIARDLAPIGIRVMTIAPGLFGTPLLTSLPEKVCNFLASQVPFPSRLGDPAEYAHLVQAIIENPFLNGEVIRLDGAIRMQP
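Read-out: 360 nm excitation, 450 nm emission, kinetic over 4 min. Conditions: His-tagged human HADH2 20 nM, pH 9.0 Tris with Tween-20, 1 mM NAD+, 90 uM beta-hydroxybutyryl-CoA.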
* marks the source's active call; other numbers are inactive results; [ ] = dose if it differs, or a comment. Unless noted, calls follow the shape of the dose curve; as a rule, active = well fitted curve in the direction sought with a large enough effect; inconclusive = small, poorly fitted or top-dose-only effect, or another doubt; inactive = no such curve, though single readings can be large; an effect the other way counts as inactive or inconclusive.

For O=C(Nc1ccc2c(c1)OCO2)c1cccc2c1C(=O)N(Cc1cccnc1)C2 the results were A350 fluor inactive, CRE-bla Fsk inconclusive, HSD17B inhib -1%, 4MU fluor inactive, AID923 1% and HADH2 inh -4%.
COc1ccc(OCC(O)Cn2c(Br)nc3c2c(=O)[nH]c(=O)n3C)cc1 (stereo unspecified) was read as A350 fluor 7.8e-08M*, CRE-bla Fsk inconclusive, HSD17B inhib -2%, 4MU fluor 8.2e-08M*, AID923 7% and HADH2 inh 4%.
Screening Cc1cc2n(n1)C(c1ccc3c(c1)OCO3)Nc1c(C)cccc1-2 (stereo unspecified) returned A350 fluor 1.6e-08M*, CRE-bla Fsk 7%, HSD17B inhib 32µM*, 4MU fluor 1.2e-08M*, AID923 0% and HADH2 inh -16%.
Screening Cc1sc2nc(CN3CCOCC3)nc(Oc3ccc(NC(=O)c4ccco4)cc3)c2c1C returned A350 fluor inactive, CRE-bla Fsk 3.2µM*, HSD17B inhib 8%, 4MU fluor inactive, AID923 -2% and HADH2 inh 7%.
For CCn1c(SCC(=O)N2CCCC2)nnc1-c1ccc(S(=O)(=O)N2CCCCCC2)cc1 the results were A350 fluor inactive, CRE-bla Fsk -5%, HSD17B inhib 8%, 4MU fluor inactive, AID923 1% and HADH2 inh 8%.
Screening COc1ccccc1CN1C(=O)CCC1(C)C(=O)NCc1cccnc1 (stereo unspecified) returned A350 fluor 1.3e-08M*, CRE-bla Fsk inconclusive, HSD17B inhib -1%, 4MU fluor 1.2e-08M*, AID923 1% and HADH2 inh 11%.
For CN(C)CCCNc1oc(-c2ccccc2)nc1C#N the results were A350 fluor inconclusive, CRE-bla Fsk -2%, HSD17B inhib 25µM*, 4MU fluor inconclusive, AID923 0% and HADH2 inh 25µM*.
Screening O=C(NC1CCCCC1)c1ccc(Cc2nc3ccccc3[nH]2)cc1 returned HSD17B inhib 10%, AID923 0% and HADH2 inh 8%.
For CCc1cc2c(nc1CC)CCN(CC/C(C)=N/O[C@@H]1O[C@H](COC(C)=O)[C@H](OC(C)=O)[C@H](OC(C)=O)[C@H]1OC(C)=O)C2 the results were HSD17B inhib -4%[11.4 µM], AID923 1%[11.5 µM] and HADH2 inh 9%[11.4 µM].
For CCOC(=O)c1[nH]c2ccccc2c1NC(=O)c1nonc1C the results were HSD17B inhib 1%, AID923 5% and HADH2 inh 3%.
For CCOc1cc(C2C(C(=O)N3CCCCC3)=C(C)NC3=C2C(=O)CCC3)cc(Br)c1O (stereo unspecified) the results were A350 fluor 1.5e-07M*, CRE-bla Fsk 5%, HSD17B inhib 5%, 4MU fluor 1.4e-07M*, AID923 0% and HADH2 inh -26%.
CCCc1cc(C(=O)Nc2sc(C(C)=O)c(C)c2C(=O)OCC)no1 was read as CRE-bla Fsk 0.63µM*, HSD17B inhib -8%, AID923 -3% and HADH2 inh -2%.
For COc1ccc(N2CCN(C(=O)c3cn(C4CCCC4)c(=O)c4c3c3ccccc3n4C)CC2)cc1 the results were A350 fluor inconclusive, CRE-bla Fsk inconclusive, HSD17B inhib inconclusive, 4MU fluor inconclusive, AID923 1% and HADH2 inh -1%.
For N#Cc1nc(COc2ccccc2Cl)oc1N1CCCCCC1 the results were CRE-bla Fsk 15%, HSD17B inhib 0%, AID923 0% and HADH2 inh 9%.
For O=C(CSc1cccc2cccnc12)N1CCCC1 the results were A350 fluor 8.6e-08M*, CRE-bla Fsk -20%, HSD17B inhib 25µM*, 4MU fluor 7.9e-08M*, AID923 -1% and HADH2 inh 16µM*.
CC1CCN(c2nc3c(c(=O)[nH]c(=O)n3C)n2Cc2ccccc2Cl)CC1 was read as CRE-bla Fsk inconclusive, HSD17B inhib inconclusive, AID923 -1% and HADH2 inh 7%.
`CCCCCn1c(CN2CCN(c3cccc(Cl)c3)CC2)nc2c1c(=O)[nH]c(=O)n2C` gave A350 fluor inactive, CRE-bla Fsk 13µM*, HSD17B inhib 2%, 4MU fluor inactive, AID923 0% and HADH2 inh -10%.
`Cc1noc(C)c1C(=O)N1CCC[C@@]2(CCN(C(=O)Nc3ccccc3)C2)C1` gave A350 fluor inactive, CRE-bla Fsk 6%, HSD17B inhib 8%, 4MU fluor inactive, AID923 2% and HADH2 inh 5%.
`N#Cc1sc2nc3c(c(-c4cccnc4)c2c1N)CCC3` gave A350 fluor inconclusive, CRE-bla Fsk inconclusive, HSD17B inhib -7%, 4MU fluor inconclusive, AID923 2% and HADH2 inh -3%.
`N[C@@H](Cc1c[nH]c2ccc([N+](=O)[O-])cc12)C(=O)O` gave A350 fluor inactive, CRE-bla Fsk 0%[7.6 µM], HSD17B inhib 6%[11.4 µM], 4MU fluor inactive, AID923 1%[11.5 µM] and HADH2 inh 4%[11.4 µM].
Screening CCOC(=O)CCC(NC(=O)c1ccc(NCN2C(=O)CCC2=O)cc1)C(=O)OCC (stereo unspecified) returned A350 fluor inactive, CRE-bla Fsk -4%, HSD17B inhib 4%, 4MU fluor inactive, AID923 1% and HADH2 inh 7%.
Screening COc1ccccc1NC(=O)CC1Nc2ccccc2NC1=O (stereo unspecified) returned A350 fluor inactive, CRE-bla Fsk inconclusive, HSD17B inhib 4%, 4MU fluor inactive, AID923 -2% and HADH2 inh 7%.
CCOC(=O)c1[nH]c2ccc(OC)cc2c1NC(=O)CN1CCC2(CC1)OCCO2 was read as A350 fluor 6.2e-08M*, CRE-bla Fsk 10µM*, HSD17B inhib 25µM*, 4MU fluor 1.6e-07M*, AID923 -1% and HADH2 inh inconclusive.
